# Results as given in publication PMC7862700, “An all-to-all approach to the identification of sequence-specific readers for epigenetic DNA modifications on cytosine”.
# Legend:
# Assay in all cases: DAPPL (digital affinity profiling via proximity ligation, sequencing); 10 mM Tris-HCl pH 7.5, 50 mM NaCl, 1 mM DTT, 4% glycerol, room temperature, 30 min; GST-TFs on glutathione beads, 16-mer random dsDNA library, 0.1% formaldehyde crosslink after washing; high values mean tight binding
# FLI1 = target: T1, FLI1 (Homo sapiens, UniProt Q01543 1-452); conditions: protein: recombinant; tags: N-terminal GST; dsDNA, one strand shown
# T1 sequence: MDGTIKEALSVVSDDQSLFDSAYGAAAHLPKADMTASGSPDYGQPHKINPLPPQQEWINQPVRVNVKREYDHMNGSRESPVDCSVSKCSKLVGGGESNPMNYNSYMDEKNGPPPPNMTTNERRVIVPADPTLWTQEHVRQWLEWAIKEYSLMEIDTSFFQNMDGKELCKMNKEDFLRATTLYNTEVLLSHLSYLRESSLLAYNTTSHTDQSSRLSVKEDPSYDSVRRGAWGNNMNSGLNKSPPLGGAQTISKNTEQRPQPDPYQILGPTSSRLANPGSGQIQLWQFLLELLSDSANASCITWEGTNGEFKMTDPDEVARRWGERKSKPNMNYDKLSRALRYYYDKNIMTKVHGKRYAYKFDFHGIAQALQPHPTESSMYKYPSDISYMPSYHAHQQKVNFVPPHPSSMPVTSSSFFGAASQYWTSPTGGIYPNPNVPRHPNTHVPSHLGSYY
# Outline: (§1)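 Pools were built from human transcription factors expressed in yeast as GST fusions, captured on glutathione beads and DNA-barcoded, along with a tag-only sample. Incubation with 200 nmole of a 16-mer random double-stranded DNA library lasted 30 min at room temperature in Tris/NaCl/DTT/glycerol buffer, and was followed by washing, 0.1% formaldehyde crosslinking, proximity ligation, PCR amplification and Illumina NextSeq500 sequencing. Binding signal is the quotient of each hexamer's read frequency for a factor and its frequency for the tag-only sample.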
# ELK1 = target: T2, ELK1 (Homo sapiens, UniProt P19419 1-428); conditions: protein: recombinant; tags: N-terminal GST; dsDNA, one strand shown
# T2 sequence: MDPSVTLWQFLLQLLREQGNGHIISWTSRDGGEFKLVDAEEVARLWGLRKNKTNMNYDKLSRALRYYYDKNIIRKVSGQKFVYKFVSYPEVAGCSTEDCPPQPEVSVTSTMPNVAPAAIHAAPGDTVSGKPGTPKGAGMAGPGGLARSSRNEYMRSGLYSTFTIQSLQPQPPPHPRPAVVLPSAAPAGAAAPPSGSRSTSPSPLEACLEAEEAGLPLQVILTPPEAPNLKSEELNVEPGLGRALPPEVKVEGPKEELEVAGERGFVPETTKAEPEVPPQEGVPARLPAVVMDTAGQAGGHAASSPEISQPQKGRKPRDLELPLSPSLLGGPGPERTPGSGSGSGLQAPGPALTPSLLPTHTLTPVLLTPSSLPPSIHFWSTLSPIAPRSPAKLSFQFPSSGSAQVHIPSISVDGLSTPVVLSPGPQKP
# Outline: as §1
# GABPA = target: T3, GABPA (Homo sapiens, UniProt Q06546 1-454); conditions: protein: recombinant; tags: N-terminal GST; dsDNA, one strand shown
# T3 sequence: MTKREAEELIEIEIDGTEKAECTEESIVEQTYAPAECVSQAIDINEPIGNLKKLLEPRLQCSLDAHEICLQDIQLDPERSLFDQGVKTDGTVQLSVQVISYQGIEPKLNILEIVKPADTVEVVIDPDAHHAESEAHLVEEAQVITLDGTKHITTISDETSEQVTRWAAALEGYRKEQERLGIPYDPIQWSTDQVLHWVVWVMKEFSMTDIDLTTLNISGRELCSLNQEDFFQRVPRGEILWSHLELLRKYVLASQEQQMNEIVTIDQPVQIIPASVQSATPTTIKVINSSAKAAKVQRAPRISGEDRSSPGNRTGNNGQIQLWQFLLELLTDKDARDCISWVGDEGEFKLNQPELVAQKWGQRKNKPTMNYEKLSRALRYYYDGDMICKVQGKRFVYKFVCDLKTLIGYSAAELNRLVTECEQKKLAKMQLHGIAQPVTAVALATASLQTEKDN
# Outline: as §1
# ERG = target: T4, ERG (Homo sapiens, UniProt P11308 1-479); conditions: protein: recombinant; tags: N-terminal GST; dsDNA, one strand shown
# T4 sequence: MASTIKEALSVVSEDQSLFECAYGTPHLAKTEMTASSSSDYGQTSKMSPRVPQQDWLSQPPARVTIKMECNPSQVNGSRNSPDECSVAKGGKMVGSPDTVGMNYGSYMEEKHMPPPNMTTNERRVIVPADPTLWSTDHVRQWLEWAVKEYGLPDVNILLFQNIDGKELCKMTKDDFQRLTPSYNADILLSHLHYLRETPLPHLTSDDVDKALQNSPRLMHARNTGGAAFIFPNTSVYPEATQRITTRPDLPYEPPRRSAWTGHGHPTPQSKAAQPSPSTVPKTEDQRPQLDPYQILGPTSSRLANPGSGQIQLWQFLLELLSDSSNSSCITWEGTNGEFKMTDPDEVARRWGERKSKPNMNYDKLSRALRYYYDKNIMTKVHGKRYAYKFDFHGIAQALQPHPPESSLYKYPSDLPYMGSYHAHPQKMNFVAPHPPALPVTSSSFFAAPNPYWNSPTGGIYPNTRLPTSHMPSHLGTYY
# Outline: as §1
# ELF1 = ELF1 (Homo sapiens, UniProt P32519 1-619); conditions: protein: recombinant; tags: N-terminal GST; dsDNA, one strand shown
# Chain of ELF1 (P32519 whole entry): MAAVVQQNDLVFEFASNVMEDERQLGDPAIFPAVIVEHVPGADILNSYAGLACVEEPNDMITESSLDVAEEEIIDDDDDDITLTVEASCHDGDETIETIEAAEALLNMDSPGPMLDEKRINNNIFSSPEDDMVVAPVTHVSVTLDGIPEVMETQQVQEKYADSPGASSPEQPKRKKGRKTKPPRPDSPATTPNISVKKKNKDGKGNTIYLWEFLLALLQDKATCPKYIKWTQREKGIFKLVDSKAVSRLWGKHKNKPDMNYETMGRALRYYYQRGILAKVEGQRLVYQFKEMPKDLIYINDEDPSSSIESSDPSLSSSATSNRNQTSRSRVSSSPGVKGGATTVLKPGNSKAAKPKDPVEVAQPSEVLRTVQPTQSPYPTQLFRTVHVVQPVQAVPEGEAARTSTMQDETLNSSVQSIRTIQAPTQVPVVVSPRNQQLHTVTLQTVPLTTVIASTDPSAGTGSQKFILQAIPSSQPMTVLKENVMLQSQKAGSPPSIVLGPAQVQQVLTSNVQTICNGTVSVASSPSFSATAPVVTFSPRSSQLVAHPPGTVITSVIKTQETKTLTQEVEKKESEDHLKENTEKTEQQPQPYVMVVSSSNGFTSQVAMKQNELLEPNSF
# Outline: as §1
# EHF = target: T5, EHF (Homo sapiens, UniProt Q9NZC4 1-300); conditions: protein: recombinant; tags: N-terminal GST; dsDNA, one strand shown
# T5 sequence: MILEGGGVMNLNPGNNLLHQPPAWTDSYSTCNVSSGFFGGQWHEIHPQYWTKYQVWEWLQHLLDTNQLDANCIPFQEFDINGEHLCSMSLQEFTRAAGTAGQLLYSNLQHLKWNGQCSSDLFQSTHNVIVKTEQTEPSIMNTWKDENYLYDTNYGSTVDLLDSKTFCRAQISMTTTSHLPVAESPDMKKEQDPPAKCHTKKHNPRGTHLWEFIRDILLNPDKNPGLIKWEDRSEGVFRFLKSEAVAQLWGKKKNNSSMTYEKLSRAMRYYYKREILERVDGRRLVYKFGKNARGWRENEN
# Outline: as §1
# SPI1 = SPI1 (Homo sapiens, UniProt P17947 1-270); conditions: protein: recombinant; tags: N-terminal GST; dsDNA, one strand shown
# Outline: as §1
# SPIB = SPIB (Homo sapiens, UniProt Q01892 1-262); conditions: protein: recombinant; tags: N-terminal GST; dsDNA, one strand shown
# Chain of SPIB (Q01892 whole entry): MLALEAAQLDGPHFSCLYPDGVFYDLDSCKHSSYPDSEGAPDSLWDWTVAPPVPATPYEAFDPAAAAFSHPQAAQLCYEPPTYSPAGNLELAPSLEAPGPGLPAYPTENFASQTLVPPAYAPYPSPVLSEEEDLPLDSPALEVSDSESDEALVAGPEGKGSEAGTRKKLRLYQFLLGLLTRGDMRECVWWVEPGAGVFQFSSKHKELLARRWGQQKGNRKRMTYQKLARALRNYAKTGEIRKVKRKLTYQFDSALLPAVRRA
# Outline: as §1
# ELK3 = target: T6, ELK3 (Homo sapiens, UniProt P41970 1-407); conditions: protein: recombinant; tags: N-terminal GST; dsDNA, one strand shown
# T6 sequence: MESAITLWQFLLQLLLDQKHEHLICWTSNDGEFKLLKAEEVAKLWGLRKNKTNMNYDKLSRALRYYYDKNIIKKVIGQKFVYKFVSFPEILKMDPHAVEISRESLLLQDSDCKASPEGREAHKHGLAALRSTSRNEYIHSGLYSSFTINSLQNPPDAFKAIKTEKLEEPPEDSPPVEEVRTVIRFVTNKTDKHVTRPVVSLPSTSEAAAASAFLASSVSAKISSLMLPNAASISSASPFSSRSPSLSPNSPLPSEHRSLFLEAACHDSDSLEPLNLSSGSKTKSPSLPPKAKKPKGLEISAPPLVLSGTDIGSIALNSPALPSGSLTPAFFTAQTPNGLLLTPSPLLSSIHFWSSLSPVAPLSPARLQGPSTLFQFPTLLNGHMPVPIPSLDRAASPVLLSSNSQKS
# Outline: as §1
# FEV = target: T7, FEV (Homo sapiens, UniProt Q99581 1-238); conditions: protein: recombinant; tags: N-terminal GST; dsDNA, one strand shown
# T7 sequence: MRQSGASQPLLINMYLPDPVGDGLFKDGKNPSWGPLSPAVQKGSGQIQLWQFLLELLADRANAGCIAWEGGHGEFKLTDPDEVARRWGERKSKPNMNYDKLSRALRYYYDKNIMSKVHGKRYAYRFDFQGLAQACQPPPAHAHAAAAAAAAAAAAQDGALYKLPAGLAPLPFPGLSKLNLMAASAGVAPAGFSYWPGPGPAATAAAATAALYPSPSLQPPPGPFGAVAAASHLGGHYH
# Outline: as §1
# ETV5 = ETV5 (Homo sapiens, UniProt P41161 1-510); conditions: protein: recombinant; tags: N-terminal GST; dsDNA, one strand shown
# Chain of ETV5 (P41161 whole entry): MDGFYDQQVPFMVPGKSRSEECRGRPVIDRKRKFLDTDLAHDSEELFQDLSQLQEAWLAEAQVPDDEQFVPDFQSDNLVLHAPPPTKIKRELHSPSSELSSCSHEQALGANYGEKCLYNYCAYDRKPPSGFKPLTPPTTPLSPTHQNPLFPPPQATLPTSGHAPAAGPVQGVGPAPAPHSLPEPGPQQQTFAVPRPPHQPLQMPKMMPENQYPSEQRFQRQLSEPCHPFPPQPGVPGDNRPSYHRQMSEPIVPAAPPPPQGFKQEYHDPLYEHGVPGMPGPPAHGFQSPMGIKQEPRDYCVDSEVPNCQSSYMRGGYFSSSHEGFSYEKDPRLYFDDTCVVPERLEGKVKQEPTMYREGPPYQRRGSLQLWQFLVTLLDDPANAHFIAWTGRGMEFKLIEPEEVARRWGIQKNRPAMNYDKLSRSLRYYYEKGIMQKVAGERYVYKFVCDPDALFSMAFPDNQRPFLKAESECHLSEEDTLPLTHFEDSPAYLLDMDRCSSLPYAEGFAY
# Outline: as §1
# HSF1 = HSF1 (Homo sapiens, UniProt Q00613 1-529); conditions: protein: recombinant; tags: N-terminal GST; chain copies: 3; dsDNA, one strand shown
# Chain of HSF1 (Q00613 whole entry): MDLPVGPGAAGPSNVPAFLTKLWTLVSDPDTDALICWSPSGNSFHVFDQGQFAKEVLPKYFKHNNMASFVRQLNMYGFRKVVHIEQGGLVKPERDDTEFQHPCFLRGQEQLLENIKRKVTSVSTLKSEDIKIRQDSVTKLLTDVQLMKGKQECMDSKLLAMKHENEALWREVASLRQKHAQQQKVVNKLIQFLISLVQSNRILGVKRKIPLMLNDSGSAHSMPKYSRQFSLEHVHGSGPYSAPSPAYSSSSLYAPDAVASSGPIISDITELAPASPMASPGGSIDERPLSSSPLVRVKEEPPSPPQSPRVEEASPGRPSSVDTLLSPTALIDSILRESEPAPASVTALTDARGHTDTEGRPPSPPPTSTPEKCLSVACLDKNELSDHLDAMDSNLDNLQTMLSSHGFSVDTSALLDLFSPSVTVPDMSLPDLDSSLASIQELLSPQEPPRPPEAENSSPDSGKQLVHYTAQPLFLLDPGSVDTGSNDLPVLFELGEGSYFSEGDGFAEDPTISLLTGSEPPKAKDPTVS
# Outline: as §1
# SPIC = target: T8, SPIC (Homo sapiens, UniProt Q8N5J4 1-248); conditions: protein: recombinant; tags: N-terminal GST; dsDNA, one strand shown
# T8 sequence: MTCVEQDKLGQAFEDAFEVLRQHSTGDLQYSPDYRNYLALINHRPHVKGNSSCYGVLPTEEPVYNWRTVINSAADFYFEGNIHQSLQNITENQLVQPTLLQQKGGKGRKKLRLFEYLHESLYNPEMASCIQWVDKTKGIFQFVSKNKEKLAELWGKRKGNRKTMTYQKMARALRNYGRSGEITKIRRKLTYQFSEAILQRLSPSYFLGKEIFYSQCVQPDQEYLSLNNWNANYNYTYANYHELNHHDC
# Outline: as §1
# ELF4 = ELF4 (Homo sapiens, UniProt Q99607 1-663); conditions: protein: recombinant; tags: N-terminal GST; dsDNA, one strand shown
# Chain of ELF4 (Q99607 whole entry): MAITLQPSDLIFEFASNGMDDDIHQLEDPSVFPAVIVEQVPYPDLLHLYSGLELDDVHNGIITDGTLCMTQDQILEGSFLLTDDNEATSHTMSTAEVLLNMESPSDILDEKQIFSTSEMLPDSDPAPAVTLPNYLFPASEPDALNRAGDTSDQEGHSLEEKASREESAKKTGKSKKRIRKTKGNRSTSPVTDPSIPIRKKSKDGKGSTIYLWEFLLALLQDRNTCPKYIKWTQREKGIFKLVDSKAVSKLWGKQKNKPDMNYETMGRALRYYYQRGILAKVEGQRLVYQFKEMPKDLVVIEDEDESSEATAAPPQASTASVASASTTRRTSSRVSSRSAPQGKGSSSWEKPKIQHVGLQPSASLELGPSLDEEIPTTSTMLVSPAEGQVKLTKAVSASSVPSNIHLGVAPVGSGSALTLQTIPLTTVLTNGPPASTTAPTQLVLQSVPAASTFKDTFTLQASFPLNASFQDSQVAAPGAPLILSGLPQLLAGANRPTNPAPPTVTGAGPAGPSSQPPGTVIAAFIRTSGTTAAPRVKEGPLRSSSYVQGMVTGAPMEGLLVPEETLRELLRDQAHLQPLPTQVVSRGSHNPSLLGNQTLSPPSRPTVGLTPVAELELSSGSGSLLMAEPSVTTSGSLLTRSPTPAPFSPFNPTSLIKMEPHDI
# Outline: as §1
# ELK4 = target: T9, ELK4 (Homo sapiens, UniProt P28324-2 1-405); conditions: protein: recombinant; tags: N-terminal GST; dsDNA, one strand shown
# T9 sequence: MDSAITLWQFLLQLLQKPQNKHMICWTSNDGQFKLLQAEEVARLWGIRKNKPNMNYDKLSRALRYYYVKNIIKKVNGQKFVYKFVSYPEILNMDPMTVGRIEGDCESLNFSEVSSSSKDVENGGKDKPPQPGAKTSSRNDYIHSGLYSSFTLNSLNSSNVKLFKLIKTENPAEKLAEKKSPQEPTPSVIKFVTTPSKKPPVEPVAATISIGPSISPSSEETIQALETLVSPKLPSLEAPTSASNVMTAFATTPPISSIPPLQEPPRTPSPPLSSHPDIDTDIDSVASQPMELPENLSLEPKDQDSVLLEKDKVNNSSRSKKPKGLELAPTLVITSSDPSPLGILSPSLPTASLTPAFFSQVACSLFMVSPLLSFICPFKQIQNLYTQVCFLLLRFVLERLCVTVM
# Outline: as §1
# ETV2 = target: T10, ETV2 (Homo sapiens, UniProt O00321 1-342); conditions: protein: recombinant; tags: N-terminal GST; dsDNA, one strand shown
# T10 sequence: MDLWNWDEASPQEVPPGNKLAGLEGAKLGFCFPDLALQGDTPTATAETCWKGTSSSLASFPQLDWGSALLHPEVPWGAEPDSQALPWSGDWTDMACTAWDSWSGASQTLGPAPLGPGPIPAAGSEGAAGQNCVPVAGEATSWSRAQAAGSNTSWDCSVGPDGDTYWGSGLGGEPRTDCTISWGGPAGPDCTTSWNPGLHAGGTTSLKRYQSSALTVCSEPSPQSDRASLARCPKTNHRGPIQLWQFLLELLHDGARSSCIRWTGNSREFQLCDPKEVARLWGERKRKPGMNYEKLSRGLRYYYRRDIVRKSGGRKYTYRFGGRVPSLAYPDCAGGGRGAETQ
# Outline: as §1
# ELF3 = target: T11, ELF3 (Homo sapiens, UniProt P78545 1-371); conditions: protein: recombinant; tags: N-terminal GST; dsDNA, one strand shown
# T11 sequence: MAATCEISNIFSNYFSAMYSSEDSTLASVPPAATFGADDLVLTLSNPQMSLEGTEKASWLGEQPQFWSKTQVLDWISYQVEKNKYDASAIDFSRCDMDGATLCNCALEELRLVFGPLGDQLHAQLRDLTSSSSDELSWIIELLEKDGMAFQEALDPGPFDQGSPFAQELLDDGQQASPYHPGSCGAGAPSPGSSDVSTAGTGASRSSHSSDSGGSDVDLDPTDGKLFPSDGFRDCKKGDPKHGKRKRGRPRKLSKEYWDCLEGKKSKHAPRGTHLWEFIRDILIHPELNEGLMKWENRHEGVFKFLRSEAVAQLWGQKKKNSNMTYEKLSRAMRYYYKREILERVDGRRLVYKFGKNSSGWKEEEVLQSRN
# Outline: as §1
# CRX = CRX (Homo sapiens, UniProt O43186 1-299); conditions: protein: recombinant; tags: N-terminal GST; dsDNA, one strand shown
# Chain of CRX (O43186 whole entry): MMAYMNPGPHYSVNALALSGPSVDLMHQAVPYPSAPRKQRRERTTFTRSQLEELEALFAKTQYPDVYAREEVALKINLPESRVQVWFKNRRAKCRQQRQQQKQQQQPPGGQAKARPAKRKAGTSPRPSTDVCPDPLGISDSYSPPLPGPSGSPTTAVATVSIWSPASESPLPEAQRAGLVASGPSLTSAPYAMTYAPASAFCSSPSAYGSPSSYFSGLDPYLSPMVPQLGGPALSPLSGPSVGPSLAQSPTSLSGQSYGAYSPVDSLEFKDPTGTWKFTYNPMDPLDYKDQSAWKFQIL
# Outline: as §1
# ETV1 = ETV1 (Homo sapiens, UniProt P50549 1-477); conditions: protein: recombinant; tags: N-terminal GST; dsDNA, one strand shown
# Chain of ETV1 (P50549 whole entry): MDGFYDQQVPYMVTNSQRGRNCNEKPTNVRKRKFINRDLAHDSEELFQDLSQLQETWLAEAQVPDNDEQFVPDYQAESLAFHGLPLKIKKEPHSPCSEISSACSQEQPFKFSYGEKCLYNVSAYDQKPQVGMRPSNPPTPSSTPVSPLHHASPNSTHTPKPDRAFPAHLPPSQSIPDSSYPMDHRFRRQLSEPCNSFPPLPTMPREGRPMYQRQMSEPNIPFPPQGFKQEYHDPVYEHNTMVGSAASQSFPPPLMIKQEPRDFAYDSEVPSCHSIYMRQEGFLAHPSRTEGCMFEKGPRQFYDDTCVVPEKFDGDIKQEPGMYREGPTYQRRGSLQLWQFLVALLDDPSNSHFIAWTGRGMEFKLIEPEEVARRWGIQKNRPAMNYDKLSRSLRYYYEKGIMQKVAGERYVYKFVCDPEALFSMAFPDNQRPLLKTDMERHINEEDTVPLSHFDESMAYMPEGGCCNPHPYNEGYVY
# Outline: as §1
sequence,measurement,setting,value
CTACCC,binding signal,FLI1,"1.27 fold enrichment (6-mer frequency, TF over GST control)"
same,binding signal,ELK1,"1.32 fold enrichment (6-mer frequency, TF over GST control)"
same,binding signal,GABPA,"1.4 fold enrichment (6-mer frequency, TF over GST control)"
same,binding signal,ERG,"1.36 fold enrichment (6-mer frequency, TF over GST control)"
same,binding signal,ELF1,"1.33 fold enrichment (6-mer frequency, TF over GST control)"
same,binding signal,EHF,"1.27 fold enrichment (6-mer frequency, TF over GST control)"
same,binding signal,SPI1,"1.31 fold enrichment (6-mer frequency, TF over GST control)"
same,binding signal,SPIB,"1.34 fold enrichment (6-mer frequency, TF over GST control)"
same,binding signal,ELK3,"1.31 fold enrichment (6-mer frequency, TF over GST control)"
same,binding signal,FEV,"1.26 fold enrichment (6-mer frequency, TF over GST control)"
same,binding signal,ETV5,"1.28 fold enrichment (6-mer frequency, TF over GST control)"
same,binding signal,HSF1,"1.04 fold enrichment (6-mer frequency, TF over GST control)"
same,binding signal,SPIC,"1.47 fold enrichment (6-mer frequency, TF over GST control)"
same,binding signal,ELF4,"1.36 fold enrichment (6-mer frequency, TF over GST control)"
same,binding signal,ELK4,"1.23 fold enrichment (6-mer frequency, TF over GST control)"
same,binding signal,ETV2,"1.29 fold enrichment (6-mer frequency, TF over GST control)"
same,binding signal,ELF3,"1.3 fold enrichment (6-mer frequency, TF over GST control)"
same,binding signal,CRX,"1.08 fold enrichment (6-mer frequency, TF over GST control)"
same,binding signal,ETV1,"1.26 fold enrichment (6-mer frequency, TF over GST control)"
